# Test results published in PubChem BioAssay (Tox21).
# Values joined by “and” are separate entries in the source; they are usually repeats but may differ in a detail not shown here. Equal entries are not always repeated. Unmarked numbers belong to inactive results. Records with an inconclusive call do not appear. Where a call stands in place of a potency, no number is given. Active and inactive are the calls of the source. Calls follow the shape of the full dose curve.
# Experiments:
# [1] = target: Acetylcholinesterase (Homo sapiens) (UniProt P22303); assay: Acetylcholinesterase (AChE) small molecule antagonists: colormetric cell-based qHTS assay (AID 1347395); also: nearly all actives have a fitted effect of over 30% in size; also: potency is read from the fitted curve at half-maximal effect
# How it was run: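 Cells (SH-SY5Y, 2,000 per well) are seeded and left overnight at 37 C. Compound is added for 30 min, then DTNB and acetylthiocholine for a further 90 min at 37 C before absorbance-based thiocholine detection.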
# [2] = target: Acetylcholinesterase (Homo sapiens) (UniProt P22303); assay: Acetylcholinesterase (AChE) small molecule antagonists: enzyme-based qHTS assay (AID 1347397); settings: Potency: AChE enzyme activity inhibition; outcome: AChE enzyme activity inhibition; also: nearly all actives have a fitted effect of over 55% in size; also: potency is read from the fitted curve at half-maximal effect
# How it was run: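 Absorbance-based detection of thiocholine with DTNB served as the read-out. Recombinant human AChE was exposed to compound for 30 min at RT before a 10 min RT incubation with acetylthiocholine.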
# [3] = target: Acetylcholinesterase (Homo sapiens) (UniProt P22303); assay: Acetylcholinesterase (AChE) small molecule antagonists: fluorescence cell-based qHTS assay (AID 1347398); settings: Potency: AChE activity; outcome: AChE activity; also: nearly all actives have a fitted effect of over 50% in size; also: potency is read from the fitted curve at half-maximal effect
# How it was run: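 Fluorimetric cell-based assay: intact SH-SY5Y cells, 30 min compound preincubation at 37 C, acetylthiocholine substrate with thiol probe Thiolite Green, 40 min RT development, fluorescence 490/520 nm.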
# [4] = target: Acetylcholinesterase (Homo sapiens) (UniProt P22303); assay: Acetylcholinesterase (AChE) small molecule antagonists: enzyme-based qHTS assay with human liver microsomes (AID 1347399); settings: Potency: qHTS inhibition; outcome: qHTS inhibition; also: nearly all actives have a fitted effect of over 60% in size
# How it was run: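 Recombinant human AChE (50 mU/mL in the enzyme mix) and human liver microsomes (0.25 mg/mL final) were preincubated with compound and NADPH (0.25 mg/mL final) for 30 min at 37 C. Acetylthiocholine/DTNB was then added; thiocholine was read colorimetrically after 10 min at room temperature.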
# Acetylcholinesterase (Homo sapiens), sequence (P22303 whole entry, looked up): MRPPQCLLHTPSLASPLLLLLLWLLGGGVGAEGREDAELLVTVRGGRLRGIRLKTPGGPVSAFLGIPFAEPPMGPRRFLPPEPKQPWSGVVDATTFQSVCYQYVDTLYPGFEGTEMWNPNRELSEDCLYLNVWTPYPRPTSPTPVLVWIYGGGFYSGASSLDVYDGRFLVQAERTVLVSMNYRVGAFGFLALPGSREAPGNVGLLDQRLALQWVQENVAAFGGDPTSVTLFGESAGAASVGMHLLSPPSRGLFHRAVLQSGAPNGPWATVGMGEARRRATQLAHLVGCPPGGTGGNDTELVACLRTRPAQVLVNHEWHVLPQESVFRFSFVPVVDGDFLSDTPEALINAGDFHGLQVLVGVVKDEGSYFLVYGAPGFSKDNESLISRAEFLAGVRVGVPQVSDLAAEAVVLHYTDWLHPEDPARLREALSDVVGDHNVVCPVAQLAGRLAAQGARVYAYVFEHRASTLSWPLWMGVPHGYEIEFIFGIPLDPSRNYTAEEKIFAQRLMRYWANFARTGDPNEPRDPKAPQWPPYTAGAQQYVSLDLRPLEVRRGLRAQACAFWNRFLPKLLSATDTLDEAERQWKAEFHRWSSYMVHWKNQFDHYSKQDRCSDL
SMILES,Potency [1],Potency [2],Potency [3],Potency [4],"activity, negative = inhibition [1]","activity change, negative = inhibition [2]","activity change, negative = inhibition [3]","activity change, negative = inhibition [4]"
C=C(C)C1CC=C(C)C(=O)C1 (stereo not given),inactive,inactive,inactive,inactive,,,,
O=C(O)c1snc(Cl)c1Cl,inactive,inactive,inactive,inactive,,,,
CN1CCc2cccc3c2[C@H]1Cc1ccc(O)c(O)c1-3,64 µM (active),40.4 µM (active) and 21.1 µM (active),64 µM (active),inactive,,,,
O=Cc1ccc(Cl)c(Cl)c1,inactive,inactive,inactive,inactive,,,,
CC1=CCC(=O)O1,inactive,inactive,inactive,inactive,,,,
COC(=O)[C@@H]1CC2=CC(=O)CC[C@]2(C)[C@@]23O[C@@H]2C[C@@]2(C)[C@@H](CC[C@@]24CCC(=O)O4)[C@H]13,inactive,inactive,inactive,inactive,,,,
Nc1ccn([C@@H]2O[C@H](CO)[C@@H](O)C2O)c(=O)n1 (stereo not given in full),inactive,inactive,inactive,inactive,,,,
O=S(=O)(O)c1ccc(O)c2ncccc12,inactive,inactive,inactive,inactive,,,,
C=Cc1ccc(O)c(OC)c1,inactive,inactive,inactive,inactive,,,,
Nc1ccc(Oc2cccc(Oc3ccc(N)cc3)c2)cc1,inactive,inactive,inactive,inactive,,,,
O=C(O)c1nc(Cl)c(Cl)c(Cl)c1Cl,inactive,inactive,inactive,inactive,,,,
CO[Si](CCCn1c(=O)n(CCC[Si](OC)(OC)OC)c(=O)n(CCC[Si](OC)(OC)OC)c1=O)(OC)OC,inactive,inactive,inactive,inactive,,,,
OCCCCCCCl,inactive,inactive,inactive,inactive,,,,
Cc1scc2c1N(C(=O)CN1CCN(C)CC1)c1ccccc1NC2=O,inactive,inactive,inactive,inactive,,,,
C[N+]1(C)CCC(=C(c2ccccc2)c2ccccc2)CC1,inactive,inactive,inactive,inactive,,,,
C=C(C)C(=O)OCCCCCCCC(C)C,inactive,inactive,inactive,inactive,,,,
CC(=O)Nc1ccc(C)cc1,inactive,inactive,inactive,inactive,,,,
C=CCCCCCCCCC(=O)O,inactive,inactive,inactive,inactive,,,,
CC(C)CCCC(C)N (stereo not given),inactive,inactive,inactive,inactive,,,,
NC(=O)NS(=O)(=O)c1ccc(N)cc1,inactive,inactive,inactive,inactive,,,,

SMILES,Potency [1],Potency [2],Potency [3],Potency [4],"activity, negative = inhibition [1]","activity change, negative = inhibition [2]","activity change, negative = inhibition [3]","activity change, negative = inhibition [4]"
Cc1ccc(C(=O)O)cc1,inactive,inactive,inactive,inactive,,,,
Cc1cc(C)c(/C=C2\C(=O)Nc3ccccc32)[nH]1,inactive,inactive,inactive,inactive,,,,
CCOC(=O)C(C)Oc1ccc(Oc2cnc3cc(Cl)ccc3n2)cc1 (stereo not given),inactive,inactive,inactive,inactive,,,,
COc1cc(C)c(Cc2cnc(N)nc2N)cc1OC,inactive,inactive,inactive,inactive,,,,
CO[Si](CCCOCC1CO1)(OC)OC (stereo not given),inactive,inactive,inactive,inactive,,,,
CC1(C)O[C@@H]2C[C@H]3[C@@H]4CCC5=CC(=O)C=C[C@]5(C)[C@@]4(F)[C@@H](O)C[C@]3(C)[C@]2(C(=O)CO)O1,inactive,inactive,inactive,inactive,,,,
CCCCC(CC)COC(=O)c1ccccc1C(=O)O (stereo not given),inactive,inactive,inactive,inactive,,,,
C/C=C/CO,inactive,inactive,inactive,inactive,,,,
O=C1CCCCC1,inactive,inactive,inactive,inactive,,,,
COc1ccc(CCN(C)CCCN2CCc3cc(OC)c(OC)cc3CC2=O)cc1OC,inactive,inactive,inactive,inactive,,,,
CCCCCC(C)O (stereo not given),inactive,inactive,inactive,inactive,,,,
CCCCC(CC)COC(=O)C(C#N)=C(c1ccccc1)c1ccccc1 (stereo not given),inactive,inactive,inactive,inactive,,,,
CCCCC(CC)C(=O)O (stereo not given),inactive,inactive,inactive,inactive,,,,
CCOCCOCCO,inactive,inactive,inactive,inactive,,,,
Oc1ccc(N=Nc2ccccc2)cc1,inactive,inactive,inactive,inactive,,,,
O=C(O)c1cn(C2CC2)c2cc(Cl)c(F)cc2c1=O,inactive,inactive,inactive,inactive,,,,
CCc1c(C)cc(N)c(CC)c1N,39.9 µM (active),71 µM (active),39.9 µM (active),inactive,,,,
C[C@H]1C[C@H]2[C@@H]3CCC4=CC(=O)C=C[C@]4(C)[C@@]3(F)[C@@H](O)C[C@]2(C)[C@@]1(O)C(=O)CO,inactive,inactive,inactive,inactive,,,,
C=CC(=O)OCC(Br)CBr (stereo not given),inactive,inactive,inactive,inactive,,,,
CCCCCC[C@@H](O)C/C=C\CCCCCCCC(=O)O,inactive,inactive,inactive,inactive,,,,

SMILES,Potency [1],Potency [2],Potency [3],Potency [4],"activity, negative = inhibition [1]","activity change, negative = inhibition [2]","activity change, negative = inhibition [3]","activity change, negative = inhibition [4]"
CCCCC(CC)C(=O)OCCOCCOCCOC(=O)C(CC)CCCC (stereo not given),inactive,inactive,inactive,inactive,,,,
NC(CSCC(=O)O)C(=O)O (stereo not given),inactive,inactive,inactive,inactive,,,,
O=C(O)c1ccccc1-n1cc(C(=O)O)c(=O)c2cc(Nc3c(F)cc(F)cc3Cl)c(Cl)cc21,inactive,inactive,inactive,inactive,,,,
O=C(O)c1ccccc1Nc1cccc(C(F)(F)F)c1,inactive,inactive,inactive,inactive,,,,
CCOC(=O)C(C)C(C)=O (stereo not given),inactive,inactive,inactive,inactive,,,,
CC(=O)c1ccc(C(C)=O)cc1,inactive,inactive,inactive,inactive,,,,
O=C1Nc2ccccc2C1(c1ccc(O)cc1)c1ccc(O)cc1,inactive,inactive,inactive,inactive,,,,
O=C1OC(=O)c2ccc3c4c(ccc1c24)C(=O)OC3=O,inactive,inactive,inactive,inactive,,,,
C=CC(=O)OCCCCCC,inactive,inactive,inactive,inactive,,,,
CC1(C)S[C@@H]2[C@H](NC(=O)Cc3ccccc3)C(=O)N2[C@H]1C(=O)O (tested in a mixture with another compound),inactive,inactive,inactive,inactive,,,,
CC1(C)C(=O)N(Br)C(=O)N1Br,inactive,inactive,inactive,inactive,,,,
C=C(C)CNCC,inactive,inactive,inactive,inactive,,,,
CC1(C)C2=CCCC(C)(C)[C@]23CC[C@H]1C3,inactive,inactive,inactive,inactive,,,,
CCC(=O)OCCc1ccccc1,inactive,inactive,inactive,inactive,,,,
Cc1ccc(C)c([N+](=O)[O-])c1,inactive,inactive,inactive,inactive,,,,
Nc1ccc2c(c1)C(=O)c1ccccc1C2=O,inactive,inactive,inactive,inactive,,,,
CC(C)(C)C1=CC(=O)C(C(C)(C)C)=CC1=O,inactive,inactive,inactive,inactive,,,,
CC1=CC[C@@H]2C[C@H]1C2(C)C,,,,,7.66% [at 23.6 µM],0.56% [at 23.6 µM],0.301% [at 23.8 µM],-3.81% [at 23.6 µM]
CCCC(=O)CC,inactive,inactive,inactive,inactive,,,,
CC(C)c1cccc(C(C)C)c1N1C(=O)c2ccc(O)cc2C1=O,inactive,inactive,inactive,inactive,,,,
